Results filed as inconclusive are left out. Active and inactive are the calls of the source. Calls come from the whole dose curve; as a rule, active = well fitted inhibition curve with a large enough effect; inconclusive = small, poorly fitted or top-dose-only effect; inactive = flat fitted curve, though single readings scatter.

A short description of this test: Identification of antibody-drug conjugate (ADC) payloads which are substrates of ATP-binding cassette drug efflux transporters: ABCG2-HEK293-R5 cell line. To be noted: ABCG2-HEK293-R5 viability, CellTiter-Glo ATP luminescence, 48 h. The text has this: Antibody-drug conjugates (ADCs) feature an antibody recognizing a specific protein joined to a potent toxic payload. Numerous antibody-drug conjugates have received FDA approval; however, clinical resistance arises. Resistance mechanisms include decreased expression or mutation of the antibody target, impaired payload release, or increased expression of ATP-binding cassette (ABC) efflux transporters associated with multidrug resistance. We therefore sought to characterize the interaction of ABC multidrug transporters with ADC payloads. We performed a high-throughput screen with 27 common ADC payloads using cells lines expressing ABC transporters P-glycoprotein (P-gp, encoded by ABCB1) or ABCG2 (encoded by ABCG2). Confirmatory assays were also performed using cells transfected to express P-gp, ABCG2, or MRP1 (encoded by ABCC1). Several commonly used ADC payloads were substrates of P-gp, including calicheamicin gamma1, monomethyl auristatin E, DM1, and DM4. All the pyrrolobenzodiazepines tested - SJG136, SGD-1882, SG2057, and SG3199 - were substrates of P-gp, ABCG2, and MRP1. […] These findings highlight the risk of transporter-mediated resistance with certain ADC payloads and underscore the importance of selecting payloads that evade ABC transporter recognition in future ADC development.
HEK-293 cells were transfected with empty vector (pcDNA) or vector containing the human ABCB1 (MDR-19), ABCG2 (R-5), or ABCC1 gene (MRP1) and were maintained in EMEM with 2 mg/mL G418 added to maintain transporter expression. The HeLa derivative KB-3-1 and the P-gp overexpressing KB-8-5-11 subline were maintained in DMEM; KB-8-5-11 additionally received 100 ng/mL colchicine. H460 parental cells were obtained from the Division of Cancer Treatment and Diagnosis Tumor Repository, National Cancer Institute at Frederick, MD and were cultured in RPMI. The ABCG2 expressing subline H460 MX20 was generated by selecting H460 cells in 20 nM mitoxantrone. Media in all cases was supplemented with 10% FBS and 1% penicillin-streptomycin. We explored 27 common ADC payloads, in two orthogonal, paired cell line sets-a drug selected and transfected set for each transporter--to identify substrates of the ABC transporters P-gp and ABCG2. Compounds were sourced from Levena Biopharma (San Diego, CA), Selleck Chem (Houston, TX), ChemieTek (Indianapolis, IN), or Microsource Discovery Systems (Gaylordsville, CT). Screening was performed as previously described. Briefly, cells were plated at a density of 500 cells/well in 1536 well plates with compounds added using a 1536-head pin tool (Kalypsys, San Diego CA). Cells were incubated with cytotoxic drugs and processed with CellTiter Glo reagent (Promega, Madison, WI) to determine viability after 48 hours. P-gp substrates were identified by comparing compound activity between paired sets of low-expressing (sensitive) and over-expressing (resistant) cell lines.
As to `COC(=O)c1cc2c3c(cc(O)c2[nH]1)N(C(=O)c1cc2cc(OC)c(OC)c(OC)c2[nH]1)CC3CCl` (stereo not given), the Potency is 4.2 nM (active).

For `CCN(C(C)=O)[C@H]1CO[C@@H](O[C@H]2[C@H](O[C@H]3C#C/C=C\C#C[C@]4(O)CC(=O)C(NC(=O)OC)=C3/C4=C\CSSSC)O[C@H](C)[C@@H](NO[C@H]3C[C@H](O)[C@H](SC(=O)c4c(C)c(I)c(O[C@@H]5O[C@@H](C)[C@H](O)[C@@H](OC)[C@H]5O)c(OC)c4OC)[C@@H](C)O3)[C@@H]2O)C[C@@H]1OC`, the Potency was 67.1 nM (active).

For the compound `CN(C)CCOc1ccc2[nH]c(C(=O)N3C[C@@H](CCl)c4c3cc(O)c3ccccc43)cc2c1`, the Potency was 1.7 nM (active).

Turning to `CC(C)(C)OC(=O)Nc1ccc2[nH]c(C(=O)N3C[C@@H](CCl)c4c3cc(O)c3ccccc43)cc2c1`, the Potency was 33.6 nM (active).

Regarding `CCN[C@H]1CO[C@@H](O[C@H]2[C@H](O[C@H]3C#C/C=C\C#C[C@]4(O)CC(=O)C(NC(=O)OC)=C3/C4=C\CSSSC)O[C@H](C)[C@@H](NO[C@H]3C[C@H](O)[C@H](SC(=O)c4c(C)c(I)c(O[C@@H]5O[C@@H](C)[C@H](O)[C@@H](OC)[C@H]5O)c(OC)c4OC)[C@@H](C)O3)[C@@H]2O)C[C@@H]1OC`, the Potency was 3.8 nM (active).

(Values after PubChem BioAssay AID2061323 (National Center for Advancing Translational Sciences (NCATS), 2025).)
